Results from PubChem BioAssay (NCI).
The panel holds about 83,000 compounds, 20% with a hit somewhere; the sample as a whole holds those more often.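 Cell lines were cultured in 96-well plates, exposed to a single compound concentration, and assessed for percent growth 48 hours later.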 A number with no mark means an inactive call. Active and inactive are the calls of the source. The calls were made as follows: active = growth percent below 10; inactive = the rest. *1 amine or outer side, *2 acyl side, *3 side chain or, on linkers, in order; H or OH if unused. Where a SMILES comes first, the peptide text is derived from it. [ ]: non-standard residue; d: D form. The star is where a group is joined. ξ: configuration not given here. X5 = CCC(=O)CC1CC(C)CC(C(=O)[*:2])N1[*:1]; X4 = CCCCCCCCC(C)C(=O)*; ξD = NC(CC(=O)O)C(=O)O; Aib = CC(C)(N)C(=O)O; X6 = CC(CN(C)CCO)N*

Key:
Assay in all cases: NCI-60 one-dose screen, 48 h (100 = growth as untreated, 0 = no growth, -100 = all killed)
Details in all cases: 10 µM unless noted
[1] = test system: SR leukemia
[2] = test system: RPMI-8226 leukemia
[3] = test system: OVCAR-4 ovarian
[4] = test system: SK-OV-3 ovarian
[5] = test system: IGROV1 ovarian
[6] = test system: OVCAR-3 ovarian
[7] = test system: NCI/ADR-RES ovarian
[8] = test system: HS 578T breast
[9] = test system: OVCAR-5 ovarian
[10] = test system: OVCAR-8 ovarian

Row | SMILES | growth [1] | growth [2] | growth [3] | growth [4] | growth [5] | growth [6] | growth [7] | growth [8] | growth [9] | growth [10]
1 | CCC(C)C(N)C(=O)NC(CC(N)=O)C(=O)NC(CC(C)C)C(=O)NC(CCCCN)C(=O)NC(C)C(=O)NC(CC(C)C)C(=O)NC(C)C(=O)NC(C)C(=O)NC(CC(C)C)C(=O)NC(C)C(=O)NC(CCCCN)C(=O)NC(CCCCN)C(=O)NC(C(=O)NC(CC(C)C)C(N)=O)C(C)CC (centres undefined) | 85.8% | 74.7% | 95.2% | 110% | 102% | 117% | 102% |  |  | 
2 | COC1=CC(=O)c2c(O)c3c(c(O)c2C1=O)CC(C)(O)OC3 (centres undefined) | 14.3% | 34.7% | -12.8% (active) | 86.9% |  | -0.531% (active) | -4.8% (active) | 67.2% |  | 
3 | CCCCCCCCC(C)C(=O)N1CCCC1C(=O)N1C(CC(=O)CC)CC(C)CC1C(=O)NC(C)C(=O)NC(C)(C)C(=O)NC(C)(C)C(=O)NC(C(=O)NC(C)C(=O)NC(C)(C)C(=O)NC(C)(C)C(=O)NC(C)CN(C)CCO)C(C)CC (centres undefined) (X4-P[X5]A[Aib][Aib]IA[Aib][Aib]-X6; configuration not given here) | -44.2% (active) | -42.5% (active) | -12.9% (active) | -23.8% (active) | -60.3% (active) | -54.6% (active) | -36.9% (active) |  | -82.2% (active) | 
4 | CN1CCC(CN2c3ccccc3Sc3ccccc32)C1 (centres undefined) | 79.2% | 78.7% | 94.4% | 109% |  | 88.8% | 85.8% | 86.1% | 84.1% | 
5 | COc1cc(/C=C/C(=O)CC(=O)/C=C/c2ccc(O)c(OC)c2)ccc1O | -5.89% (active) | -30.3% (active) | 65.8% | 75.3% |  | 37.3% | 37.2% | 55.6% | 61.1% | 
6 | Oc1ccc2ccccc2c1N=Nc1ccccn1 | 8.18% (active) |  | -6.48% (active) | 33.6% | 25% | 20.7% | 0.488% (active) |  | 46.8% | 15.6%
7 | O=C(OC12CC3CC(CC(C3)C1)C2)c1ccc(NCc2cc(O)ccc2O)cc1 | -19.4% (active) | -36% (active) | -85.5% (active) | 45.7% | -81.4% (active) | -90.3% (active) | -79.1% (active) |  | -63.4% (active) | 
8 | O=C1C=CC(=O)N1c1ccccc1 | 45.2% |  |  | 109% | 105% | 1.28% (active) | 97.7% | 103% | 96.4% | 99.5%
9 | Cn1ccc(=Nc2ccc(NC(=O)c3ccc(N=c4ccn(C)c5ccc([N+](=O)[O-])cc45)cc3)cc2)cc1 | 107% |  | 59.4% | 91.4% | 64.8% | 79.5% | 106% | 100% | 87.9% | 69.3%
10 | O=[N+]([O-])CC(O)c1ccccc1 (centres undefined) | 88.2% | 89.7% |  | 118% | 112% | 121% | 101% | 125% | 95.7% | 
11 | Cc1ccc2c(c1)sc(-c1ccc(N(C)C)cc1)[n+]2C |  | -56.7% (active) | 20.3% | -14.2% (active) | 8.14% (active) | -14.8% (active) | 81.3% | 20.3% | 14.4% | 16.3%
12 | CCN1/C(=C/C(C)=C/c2sc3ccc4ccccc4c3[n+]2CC)Sc2ccc3ccccc3c21 |  | -58.1% (active) | -76.9% (active) | -99% (active) | -88.4% (active) | -94.5% (active) | -19.3% (active) | -66.8% (active) | -91.7% (active) | -68.7% (active)
13 | CC1C(c2ccccc2)OCCN1C(=S)Nc1ccc(S(=O)(=O)N2CCCCC2)cc1 (centres undefined) |  | 80.4% | 106% | 110% | 106% | 114% | 92.4% | 85.8% | 87.9% | 92.5%
14 | Cc1cc2nc(CC(=O)c3ccncc3)c(=O)[nH]c2cc1C |  | 103% | 93.8% | 104% | 105% | 112% | 96.8% | 66.8% | 97.2% | 102%
15 | CCCCCCCCCCCCCCCc1ccc(C(=O)C[n+]2ccccc2)cc1 |  | -62.2% (active) | 34.9% | -50.7% (active) |  | -93.1% (active) | -21.5% (active) | -37.3% (active) | -44.1% (active) | -46.7% (active)
16 | NCC(=O)NC(CC(=O)O)C(=O)O (centres undefined) (H-Gly-[ξD]-OH) |  | 111% | 104% | 108% | 107% | 125% | 104% | 99% | 107% | 107%
17 | CC(=O)OC1CC2CCC1(C)C2(C)C (centres undefined) |  | 108% | 113% | 111% | 106% | 103% | 108% | 103% | 94.9% | 98.9%
18 | CC[n+]1ccc(Nc2ccc(NC(=O)c3ccc(Nc4cc[n+](CC)c5ccc([N+](=O)[O-])cc45)cc3)cc2)cc1 |  | 41.9% | 56.8% | 84.5% | 115% | 91.8% | 106% | 97% | 107% | 79%
19 | CCNc1nnnn1CC |  | 107% | 110% | 109% | 115% | 109% | 110% | 102% | 115% | 113%
20 | CCCCCCC1N=C(N)N=C(N)N1c1cccc(Cl)c1 (centres undefined) |  | 14% | 43.9% | 45.1% | 58% | 41.5% | 111% | 55.2% | 58.9% | 35.7%
21 | O=C1Nc2ccc(Br)cc2C1=O |  | 96.4% | 93.2% | 93.9% | 97.9% | 90.5% | 108% | 95.7% | 103% | 100%
22 | Cc1cc(C(=O)c2ccc(Cl)cc2)ccc1O |  | 73.3% | 79.2% | 110% | 117% | 98.8% | 92.2% | 116% | 99% | 85.9%
23 | CCCCCCCCC(=O)OCCCC(CCC(CCC1CCCO1)OC(=O)CCCCCCCC)OC(=O)CCCCCCCC (centres undefined) |  | 112% | 102% | 96.4% | 107% | 110% | 103% | 97.1% | 99.5% | 103%
24 | O=C1c2ccccc2C(=O)c2c(O)c(Cl)cc(O)c21 |  | 96.4% | 84.3% | 99.5% | 81.1% | -17.9% (active) | 93.7% | 106% | 92.6% | 58.2%
25 | OC(c1cc(C23CC4CC(CC(C4)C2)C3)nc2c(Cl)cc(Cl)cc12)C1CCCCN1 (centres undefined) |  | -45.4% (active) | -78.2% (active) | -10.3% (active) | -61.7% (active) | -89.9% (active) | -51.2% (active) | -49.9% (active) | -56% (active) | -53.9% (active)
26 | Cc1cc(C(=C2C=CC(=Nc3ccccc3)C=C2)c2ccc(Nc3ccccc3)cc2)ccc1N |  | 4.29% (active) | -74.2% (active) | -64.8% (active) | -26.9% (active) | -93.7% (active) | -46.7% (active) |  | -60% (active) | -59.3% (active)
27 | COc1cc(NC(=O)C2=C(C)NC(C)=C(C(=O)Nc3cc(OC)c(Cl)cc3OC)C2c2cccc([N+](=O)[O-])c2)c(OC)cc1Cl |  | 25.6% | 39.4% | 52.1% | 11.4% | 32.3% | 22% | 8.61% (active) | 34.4% | 38.3%
28 | O=C(Cc1ccccc1)C(F)(F)F |  | 106% | 106% | 101% | 101% | 101% | 104% | 111% | 99.5% | 103%
